Experimental data published in the supplement of paper PMC5407854, “Inhibitor of ppGalNAc-T3-mediated O-glycosylation blocks cancer cell invasiveness and lowers FGF23 levels” (eLife, 2017).
In all, about 1,700 compounds were measured (“T3 sensor activation Q score (MG/GFP ratio z-score vs DMSO controls)”: median about 0.25, highest 2% from about 1.9 on). What follows is part of a selection rich in the highest values, with near analogues and random picks from the rest.

These compounds were tested on ppGalNAc-T3 sensor (assay: T3 sensor activation Q score (MG/GFP ratio z-score vs DMSO controls) (SD units); higher = more sensor activation (inhibition of ppGalNAc-T3 glycosylation)). Conditions: HEK293 sensor cells; 10 µM; 6 h.
Experimental: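 Cells were treated with compound at 10 uM for 6 h, then MG/GFP ratio was read by flow cytometry (10,000 cells per well, duplicate wells). Q = (R - R_neg)/SD_neg relative to DMSO vehicle controls; the signal rises when the glycosyltransferase is inhibited.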

In order of rising “T3 sensor activation Q score” value:
1. Cc1ccc(NC(=O)c2ccc(CN3CCN(C)CC3)cc2)cc1Nc1nccc(-c2cccnc2)n1  -1.55
2. Cc1cc(=O)c2c(=O)[nH][nH]c2[nH]1  -1.35
3. Cn1cnc2ncnn2c1=S  -1.2
4. CN(C)c1nc(=NCc2ccco2)ss1  -1.15
5. CCOC(=O)N1CCN(Cc2c(O)ccc3ccccc23)CC1  -0.95
6. COc1ccc([N+](=O)[O-])cc1NS(=O)(=O)c1ccc(C)cc1  -0.7
7. C#Cc1cccc(NC(=O)c2ccc(Cl)cc2Cl)c1  -0.65
8. Nc1nc(Nc2ccccc2)n[nH]1  -0.55
9. CCCNC(=O)c1ccccc1C(=O)NC1(C(=O)NCCC)CCCC1  -0.35
10. Cc1cnc(SCc2ccc(Cl)cc2Cl)[nH]c1=O  -0.3
11. Clc1nnc2c3ccccc3ccn12  0.05
12. Cc1c(NC(=O)Nc2c(Cl)cccc2Cl)c(=O)n(-c2ccccc2)n1C  0.1
13. CC(=O)NS(=O)(=O)c1ccc2sc(C)nc2c1  0.15
14. Cc1nc(C(N)=O)nc2ccccc12  0.2
15. NC(N)=NS(=O)(=O)c1ccc(N=C2C(=O)Nc3ccccc32)cc1  0.3
16. CCc1noc2cc(-c3ccccc3)n(C)c(=O)c12  0.35
17. C=CCNC(=S)NCC=C  0.35
18. NC(=O)Nc1ccc(Nc2ccccc2)cc1  0.7
19. CNC(=O)c1ccccc1Sc1ccc2c(/C=C/c3ccccn3)n[nH]c2c1  0.7
20. Cn1c(=O)c2c(nc(Oc3ccccc3)n2C)n(C)c1=O  0.7
21. C=CCNC(=S)Nc1c(N)n(C)c(=O)n(C)c1=O  0.75
22. CCOC(=O)c1cc(-c2ccccc2)nc2ccc(C)cc12  0.8
23. OCCCCc1nccc2c1[nH]c1ccccc12  1
24. Oc1c(N=Nc2nn[nH]n2)ccc2ccccc12  1.25
25. CCCSc1ncnc2[nH]ncc12  1.45
26. Cn1c(=O)c2c(nc(OCCc3ccccc3)n2C)n(C)c1=O  1.6
27. Nc1ccc(S(=O)(=O)NCC2CCCCO2)cc1 (stereo unspecified)  1.6
28. O=C(O)CCC(=O)c1ccc2ccc3cccc4ccc1c2c34  1.75
29. CCOC(=O)Nc1c(Cl)n(C)c(=O)n(C)c1=O  1.75
30. CC1(C)CC(Nc2ccc(Nc3ccccc3)cc2)CC(C)(C)N1  1.85
31. CCOC(=O)c1cc(OCC)c2c(ccc3ccccc32)n1  1.85
32. Cn1c(=O)c2c(nc(Cc3ccccc3)n2C)n(C)c1=O  1.9
33. Cc1ccc(C(=O)Nc2ccc(CN3CCN(C)CC3)c(C(F)(F)F)c2)cc1C#Cc1cnc2cccnn12  1.9
34. C=CCNC(=S)NCC  1.9
35. C#Cc1cccc(Nc2ncnc3cc(OCCOC)c(OCCOC)cc23)c1  2.15
36. NC(=O)c1cc2c3ccccc3ccn2c1-c1ccccc1  2.95
